# “And” between values parts separate entries of the source, which are not always exact repeats. Identical values can stand only once. The source made the active and inactive calls. The calls were made as follows: active = hit-call score of the fitted dose curve at least 0.9, where 1 is the maximum; inactive = score below 0.9.
# Test: BSK_IMphg_SRB: Viability Assessment in the BioMAP Diversity Plus: IMphg Assay (AID 2284292);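 also: measured one day after compound addition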
# Conditions: primary human endothelial cells with macrophages
# Method: BSK_IMphg is a cell-based, multiplexed-readout assay that uses venular endothelial cells and macrophages, a human vascular primary cell, with measurements taken at 24 hours after chemical dosing in a microplate: 96-well plate.BSK_IMphg_SRB is an assay component measured in the BSK_IMphg assay. It measures […] related to cell death using Sulforhodamine staining technology.Data from the assay component BSK_IMphg_SRB was analyzed at the endpoint, BSK_IMphg_SRB, in the positive analysis fitting direction relative to DMSO as the negative control and baseline of activity. Using a type of viability reporter, gain or loss-of-signal activity can be used to understand protein changes. To generalize the intended target to other relatable targets, this assay endpoint is annotated to the 'cell morphology' intended target family, where the subfamily is 'cell conformation'.
# The levels of cell surface (or secreted, indicated by the prefix "s") biomarker endpoints were measured by ELISA. Overt cytotoxicity to cells in confluent adherent cultures (all systems other than the BT system) was assessed by measuring total protein levels using sulforhodamine B (SRB) staining in parallel cultures at the time of biomarker measurements, indicated as SRB endpoints. For proliferation assays for adherent cell types, individual cell types are cultured at sub-confluence and relative cell numbers quantified by SRB staining at time points optimized for each system (48 h: 3C and CASM3C systems; 72 h: BT and HDF3CGF systems; 96 h: SAg system). SRB was performed by staining cells with 0.1% SRB after fixation with 10% TCA and reading wells at 560 nm.Viability and proliferation of PBMC (T cells) was quantified by Alamar Blue reduction for the SAg and BT systems. For PBMC viability (referred to as PBMC Cytotoxicity within the assay endpoint names), cells were plated (75,000/well in a 96-well plate) and then chemical samples added for 1 h before addition of activators, SEB and TSST-1 (20 ng/mL final concentration each). Cells were incubated for 90 h. Then, Alamar Blue (20 uL/well) (Invitrogen, Cat DAL1100) was added for 6 h, and the plates were read with a fluorescence microplate reader at 546/580 nm (excitation/emission). For PBMC proliferation, cells were plated and activated as above but incubated for only 16 h prior to addition of Alamar Blue. Plates were read after 6 h.
SMILES,outcome,AC50
O=S(=O)(O)C(F)(F)C(F)(F)C(F)(F)C(F)(F)C(F)(F)C(F)(F)C(F)(F)C(F)(F)C(F)(F)C(F)(F)F,inactive,
O=P(O)(O)CCC(F)(F)C(F)(F)C(F)(F)C(F)(F)C(F)(F)C(F)(F)C(F)(F)C(F)(F)F,inactive,
O=C(O)CCC(F)(F)C(F)(F)C(F)(F)C(F)(F)C(F)(F)F,inactive,
OCC(F)(F)C(F)(F)C(F)(F)C(F)(F)C(F)(F)C(F)(F)C(F)(F)C(F)(F)C(F)(F)C(F)(F)C(F)(F)F,inactive,
C=CC(=O)OCCC(F)(F)C(F)(F)C(F)(F)C(F)(F)C(F)(F)C(F)(F)C(F)(F)C(F)(F)F,inactive,
O=C(O)C(F)(F)OC(F)(F)C(F)(F)OC(F)(F)C(F)(F)OC(F)(F)C(F)(F)C(F)(F)C(F)(F)F,,53.4 µM (active) and 51.8 µM (active)
O=P(O)(O)CCC(F)(F)C(F)(F)C(F)(F)C(F)(F)C(F)(F)C(F)(F)F,inactive,
O=C(O)CCC(F)(F)C(F)(F)C(F)(F)C(F)(F)C(F)(F)C(F)(F)F,inactive,
CN(Cc1cnc2nc(N)nc(N)c2n1)c1ccc(C(=O)N[C@@H](CCC(=O)O)C(=O)O)cc1,inactive,
CN(CCO)S(=O)(=O)C(F)(F)C(F)(F)C(F)(F)C(F)(F)C(F)(F)C(F)(F)C(F)(F)C(F)(F)F,inactive,
O=C(CC(=O)C(F)(F)C(F)(F)C(F)(F)F)c1cccs1,,44.9 µM (active) and 39.7 µM (active)
